Compound activity from PubChem BioAssay.
SMN2 splice enh = enhancers of SMN2 splice variant expression | actives 2.8% (n = 210,000) | HEK293 SMN2-luciferase splicing reporter, luminescence, 30-36 h | Potency, µM (top dose mostly 46.1 µM), without a hit: at the top dose activity change, positive = activation, actives largely listed as activators; also: % of control where 0% means no effect; nearly all actives have a fitted effect of over 55% in size
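HEK293 cells carry an SMN2 minigene-luciferase reporter in which exon 7 inclusion puts luciferase in frame. Cells were seeded at 2000 cells/well, attached for 10-12 hours, then exposed to compounds for 30-36 hours at 37C before ONE-Glo luminescence.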
FLuc counter = inhibits or activates purified firefly luciferase, miR-21 counter-screen; purified FLuc, Km substrates, luminescence inhibition; Potency, µM (series often up to 57.5 µM), for the others: top-dose activity change, negative = inhibition, most hits filed as inhibitors; actives 6.9% (n = 360,000); AID 588342;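 also: plate controls were vehicle for no effect and reference inhibitor for full effect; nearly all actives have a fitted effect of over 55% in size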
Target sequence (P08659 whole entry, looked up): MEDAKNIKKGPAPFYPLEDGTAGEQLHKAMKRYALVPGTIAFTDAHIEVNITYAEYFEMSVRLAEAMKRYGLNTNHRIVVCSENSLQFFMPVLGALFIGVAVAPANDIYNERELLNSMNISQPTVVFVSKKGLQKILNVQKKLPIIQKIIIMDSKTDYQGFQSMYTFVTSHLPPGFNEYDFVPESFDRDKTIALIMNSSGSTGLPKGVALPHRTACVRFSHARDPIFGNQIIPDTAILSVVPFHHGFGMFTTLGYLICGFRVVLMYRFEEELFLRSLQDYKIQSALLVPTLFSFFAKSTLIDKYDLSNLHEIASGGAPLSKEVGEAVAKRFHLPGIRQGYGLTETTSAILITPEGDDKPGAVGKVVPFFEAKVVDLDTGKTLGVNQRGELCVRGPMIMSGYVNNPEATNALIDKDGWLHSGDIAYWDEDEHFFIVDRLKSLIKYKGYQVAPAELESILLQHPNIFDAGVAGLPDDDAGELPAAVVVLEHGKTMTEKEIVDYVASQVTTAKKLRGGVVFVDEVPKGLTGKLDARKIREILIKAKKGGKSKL
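Purified P. pyralis luciferase, 10 nM final, with Km-level 10 uM D-luciferin and 10 uM ATP in 50 mM Tris acetate pH 7.5, 10 mM Mg acetate, 0.01% Tween-20, 0.05% BSA; 6-point qHTS titration about 60 µM downward; luminescence read.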
ELG1 repair inh = blocks ELG1-dependent DNA repair in HEK293T cells. HEK293T ELG1-luciferase reporter, luminescence, 16 h; DNA damage induced by 5-fluorouridine. Potency, µM (series often up to 46.1 µM), inactives show top-dose activity change, negative = inhibition, usual class: inhibitors. actives 2.3% (n = 330,000). AID 504467; also: % is scaled to controls: 0 for no effect and ±100 for the full control effect; nearly all actives have a fitted effect of over 55% in size
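In this reporter screen, reduction of luminescence relative to DMSO vehicle indicated activity. Compounds and 5-fluorouridine were added together to 2,000 cells per well, incubated for 16 hr at 37 °C, then developed with ONE-Glo.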
NPC1 promoter act = activators of NPC1 promoter. Huh7 NPC1 promoter luciferase reporter, 24 h. Potency, µM (titrated, usually from 9.22 µM), without a hit: top-dose activation, most hits filed as activators. actives 2.4% (n = 320,000); also: % of control where 0% means no effect; nearly all actives have a fitted effect of over 60% in size
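Luciferase expression driven by the NPC1 promoter was measured in stably transfected Huh7 cells after a 24 h compound incubation, using a luciferase reagent and a luminescence read.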
ELG1 genotoxic = inducers of genotoxicity in HEK293T ELG1-luciferase cells; actives 1.3% (n = 330,000); HEK293T ELG1-luciferase reporter, luminescence, 16 h; Potency, µM (top dose mostly 46 µM), for inactives: top-dose activity change, positive = activation, most hits filed as activators; also: % of control where 0% means no effect; nearly all actives have a fitted effect of over 60% in size
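Genotoxicity was scored as increased ELG1-luciferase reporter signal, measured by ONE-Glo luminescence (30 min, room temperature). Compound or vehicle exposure of the HEK293T reporter cells lasted 16 hr at 37°C.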
Rab9 promoter act = Rab9 promoter activation | Huh7 Rab9 promoter-luciferase reporter, luminescence, 24 h | Potency, µM (titrated, usually from 9.22 µM), for inactives: at the highest dose activation, negative = inhibition, usual class: activators | actives 2.8% (n = 320,000); also: % of control where 0% means no effect; nearly all actives have a fitted effect of over 60% in size
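Huh7 cells stably carrying Rab9 promoter–luciferase reporter, plated 1500 cells/well, compound added after 2 h and incubated 24 h at 37 °C; luciferase luminescence then read after 10 min with detection reagent.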
The depositor's hits bear a star; ? = inconclusive; · = no result given; [ ] = dose if it differs, or a comment. The list is not random: actives were taken first. Their share in the collection is about 9.3%. Calls follow the shape of the dose curve; as a rule, active = well fitted curve in the direction sought with a large enough effect; inconclusive = small, poorly fitted or top-dose-only effect, or another doubt; inactive = no such curve, though single readings can be large; an effect the other way counts as inactive or inconclusive. Potency is read from the fitted curve at half-maximal effect.

SMILES	SMN2 splice enh	FLuc counter	ELG1 repair inh	NPC1 promoter act	ELG1 genotoxic	Rab9 promoter act
O=C(NC1=NCCS1)c1cc(-c2ccc(-c3ccccc3)cc2)nc2ccccc12	-7%[1.84 µM]	0.85µM*	?	4µM*	13%	1.8µM*
O=C(N/N=C/c1ccccc1Br)c1ccc(CSc2cccc3cccnc23)cc1	-41%	-4%	21µM*	3%	3%	-1%
COC(=O)CSc1nnc(SCc2ccc(OC)cc2)s1	1%	24µM*	0%	0%	0%	-11%
COc1ccc(S(=O)(=O)N2CCOCC2)cc1NC(=O)CSc1ncccn1	·	·	-3%	·	3%	·
COc1ccccc1-c1ccc(SCc2ccc(C)cc2)nn1	-2%	15µM*	?	5%	9%	9%
Cc1ccccc1NC(=O)c1c(NC(=O)c2ccco2)sc2c1CCC(C(C)(C)C)C2 (stereo unspecified)	1%	4%	·	·	·	·
CCC(CC)c1nnc(NC(=O)C23CC4CC(CC(NC(C)=O)(C4)C2)C3)s1	·	3%	-13%	-2%	-5%	3%
CCC(=O)Nc1cccc(-c2cn3ccsc3n2)c1	24%	17µM*	?	14%	6%	-4%
Cc1nc(C)c(-c2ccc(SCC(=O)Nc3cccc(C)c3C)nn2)s1	·	1%	·	·	·	·
COC(=O)C1=NN(C(=O)c2ccc(Cl)cc2)C(O)(c2ccccc2)C1 (stereo unspecified)	-18%	21µM*	1%	-1%	1%	2%
CCCCCn1cnc2c(sc3nc4c(cc32)CSC(C)(C)C4)c1=O	19%	3.8µM*	?	3.5µM*	?	3.2µM*
CC1CCN(CCCn2c(=S)[nH]c3c(sc4ccccc43)c2=O)CC1	28%	15µM*	?	2%	-1%	18%
COc1ccc(OC)c(/C=C/C(=O)OCC(=O)N2CCCC2)c1	·	-1%	1%	-2%	4%	-3%
Cn1ncc2nnn(-c3ccccc3)c(=O)c21	10%	0%	10%	4%	-4%	-3%
O=C(CC1CC2CCC1C2)Nc1nc(-c2ccccn2)cs1 (stereo unspecified)	17%	24µM*	21µM*	28%	-5%	4µM*
Cc1noc(C)c1CSc1nc2ccccc2[nH]1	6%	-2%	13%	-2%	?	0%
CC(C)Cc1nc2oc3c(NCC4CCCO4)ncnc3c2c2c1CCC2 (stereo unspecified)	-22%	1%	12µM*	-3%	-9%	3%
O=C(N/N=C/c1ccccc1OCc1ccccc1)c1cccs1	26%	4.3µM*	4%	9%	13%	-4%
Cc1ccc(NC(=O)N2C(=O)C3(OCCO3)c3ccccc32)cc1	?	?	?	3.2µM*	?	2µM*
Nc1cc(N)nc(SCC(=O)Nc2ccc3c(c2)OCO3)n1	·	0%	-27%	-1%	-2%	11%
NS(=O)(=O)c1ccc(N=Nc2ccc(O)c3ncccc23)cc1	·	?	?	-40%	?	-32%
CCc1ccc(-c2ccc(SCC(=O)Nc3nnc(C)s3)nn2)cc1	13µM*	0.3µM*	?	2.2µM*	?	1.3µM*
O=C(N/N=C/c1ccc[nH]1)c1ccncc1	-24%	7%	17%	0%	-16%	1%
COc1ccc(Cn2nnc3ccccc32)cc1	·	-8%	-1%	1%	0%	-2%
Cn1cnc([N+](=O)[O-])c1Oc1ccccc1	9%	2%	22%	-5%	2%	-20%
SMILES	SMN2 splice enh	FLuc counter	ELG1 repair inh	NPC1 promoter act	ELG1 genotoxic	Rab9 promoter act
CC(C)(C)N1CC(C(=O)Nc2cccc(Cl)c2Cl)CC1=O (stereo unspecified)	·	4%	-2%	3%	-4%	0%
CCN(CC)c1ccc(NC(=O)COC(=O)c2ccc3ccccc3n2)cc1	23%	24µM*	26%	11%	1%	-4%
CCN(Cc1nc(-c2cccc(Cl)c2)no1)CC1CCCO1 (stereo unspecified)	·	?	?	6%	6%	20%
COc1ccc(NC(=S)Nc2ncccc2C)cc1OC	35µM*	?	?	?	?	?
O=C(Nc1ccccc1)c1cnc2ccccc2n1	?	12µM*	?	19%	?	7%
O=C(c1ccccc1)N1CCN(S(=O)(=O)c2ccc(Cl)c(C(F)(F)F)c2)CC1	·	-2%	-6%	0%	2%	0%
O=c1c(Cc2ccccc2O)c(O)nc2n1CCCS2	-9%	2%	-15%	1%	-6%	-1%
O=C1COc2ccc(C(=O)COC(=O)CNS(=O)(=O)c3cccc(F)c3)cc2N1	·	6%	13%	-1%	-1%	3%
COc1ccc(CNC(=O)c2cc(C)nc3c2c(C)nn3-c2cccc(Cl)c2C)cc1	·	1%	·	·	·	·
CCOc1ccc(/C=C/C(=O)OCC(=O)Nc2cccc(S(=O)(=O)N3CCCC3)c2)cc1	·	2.1µM*	11%	-1%	-1%	-1%
O=Cc1c(OCc2ccccc2)ccc2ccccc12	14µM*	12µM*	?	?	?	?
COC(=O)N/N=C\c1cccc(OC(=O)c2cccs2)c1	6%	-15%	13%	-2%	7%	-4%
CC(C)(C)c1ccc(OCCn2ccccc2=O)cc1	11µM*	5.4µM*	?	1.4µM*	4.6µM*	1.1µM*
COC(=O)c1ccc(OC(=O)/C=C/c2ccco2)cc1	·	2.4µM*	14%	0%	3%	1%
COc1cccc(/C=N/NC(=O)c2ccc(N(C)S(=O)(=O)c3ccccc3)cc2)c1OC	-38%	3%	?	-5%	-7%	1%
Oc1ccc(N=Nc2ccc3c(c2)OCCO3)c2ncccc12	·	5.4µM*	0%	-23%	?	-27%
COc1ccc(N(CC(=O)NC(C)c2ccccc2)S(=O)(=O)c2ccc(C)cc2)cc1 (stereo unspecified)	·	1%	2%	-3%	-2%	6%
COc1cc(/C=N/Nc2ccc(Cl)c(C(=O)O)c2)ccc1OC(=O)c1ccccc1F	·	17µM*	17%	?	14%	24%
CC(C)Sc1nc(SCC(=O)NCc2ccco2)c2c3c(sc2n1)COC(C)(C)C3	-1%	9.5µM*	2.3µM*	7%	?	13%
COc1ccc(C(=O)/C=C/Nc2cc(C)ccn2)cc1	·	0.48µM*	?	0.4µM*	?	0.32µM*
